Shown are actives, neighbours in structure and some others; about 3.6% of the full set was active somewhere.
Giardia FBPA inh – qHTS Assay for Inhibitors of Fructose-1,6-bisphosphate Aldolase from Giardia Lamblia; A8B2U2; purified Giardia FBPA; Potency, µM (series often up to 59.6 µM), without a hit: at the highest dose activity, negative = inhibition, hits mostly inhibitors; actives 0.71% (n = 290,000); AID 2451, 2010; also: nearly all actives have a fitted effect of over 55% in size
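40 nM FBPA preincubated 10 min at RT with compound (up to 57.5 uM final), then substrate plus GAPDH/TPI/NAD/arsenate coupling and diaphorase/resazurin added. Fluorescence read after 20 min at RT, 525/598 nm.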
AmpC inh no detg – qHTS Inhibitors of AmpC Beta-Lactamase (assay without detergent); P00811; AmpC nitrocefin hydrolysis, absorbance 480 nm, 0.0001% Triton; Potency, µM (doses to about 57.1 µM), for inactives: at the top dose activity change, negative = inhibition, usual class: inhibitors; actives 0.52% (n = 330,000); AID 485341, 2010;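 also: plate controls were no compound for no effect and no enzyme for full effect; nearly all actives have a fitted effect of over 20% in size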
Target sequence (P00811 whole entry, looked up): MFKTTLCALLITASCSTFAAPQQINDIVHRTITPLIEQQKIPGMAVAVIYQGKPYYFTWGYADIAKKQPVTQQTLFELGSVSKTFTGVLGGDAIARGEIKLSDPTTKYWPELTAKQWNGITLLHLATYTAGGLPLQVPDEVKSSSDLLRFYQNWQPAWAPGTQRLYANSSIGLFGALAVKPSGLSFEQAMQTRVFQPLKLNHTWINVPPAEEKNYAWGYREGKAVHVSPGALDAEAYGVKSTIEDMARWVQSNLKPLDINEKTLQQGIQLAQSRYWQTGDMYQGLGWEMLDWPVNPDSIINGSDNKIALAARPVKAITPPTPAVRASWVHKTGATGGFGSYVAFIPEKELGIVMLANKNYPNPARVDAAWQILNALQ
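20 mM phosphate pH 7.0 + 0.01% (detergent screen) or 0.0001% Triton X-100; 5.3 nM AmpC reagent; cpd preinc 15 min RT; nitrocefin (800 uM stock) to start; A480 q20 s × 4 min; Activity was normalised to no-enzyme and no-compound control wells.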
Sm TGR block – qHTS Assay for the Inhibitors of Schistosoma Mansoni Peroxiredoxins; Potency, µM (doses to about 114 µM), without a hit: at the top dose activity change, negative = inhibition, most hits filed as inhibitors; purified TGR, DTNB reduction, TNB absorbance 405 nm; actives 3% (n = 360,000); Schistosoma mansoni thioredoxin glutathione reductase (TGR), Q962Y6; AID 485364, 2010; also: nearly all actives have a fitted effect of over 60% in size
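Kinetic colorimetric format: TGR-catalysed, NADPH-driven DTNB reduction monitored via TNB absorbance. Enzyme dispensed at 20 nM; compound exposure 15 min at room temperature before reaction start.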
AmpC inh detg – qHTS Inhibitors of AmpC Beta-Lactamase (assay with detergent); P00811; AmpC hydrolysis of nitrocefin, absorbance 480 nm, 0.01% Triton; Potency, µM (top dose mostly 114 µM), for the others: at the top dose activity change, negative = inhibition, actives largely listed as inhibitors; actives 0.041% (n = 370,000); AID 485294, 2010;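 also: 0% = no-compound wells and -100% = no-enzyme wells; nearly all actives have a fitted effect of over 25% in size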
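20 mM phosphate pH 7.0 + 0.01% (detergent screen) or 0.0001% Triton X-100; 5.3 nM AmpC reagent; cpd preinc 15 min RT; nitrocefin (800 uM stock) to start; A480 q20 s × 4 min; Activity was normalised to no-enzyme and no-compound control wells.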
* hit, by the source's call; ? = inconclusive; . = no result given; [ ] = another dose, or the depositor's remark. Calls follow the shape of the dose curve; as a rule, active = well fitted curve in the direction sought with a large enough effect; inconclusive = small, poorly fitted or top-dose-only effect, or another doubt; inactive = no such curve, though single readings can be large; an effect the other way counts as inactive or inconclusive. Unless noted, % is scaled to controls: 0 for no effect and ±100 for the full control effect; potency is read from the fitted curve at half-maximal effect.

SMILES	Giardia FBPA inh	AmpC inh no detg	Sm TGR block	AmpC inh detg
CCOc1cc(/C=N/NC(=O)c2cc(C)n(-c3ccc(F)cc3)c2C)ccc1O	-7%	?	56µM*	-7%
C/C=C\C=C/C(=O)Nc1cccc(C2=NOC3(C2)C[C@@H](C(N)=O)N(C(=O)c2ccccc2)C3)c1 (stereo partly specified)	-18%	93%	3.2µM*	-1%
Cc1[nH]c2ccccc2c1Cc1nnc(SCC(N)=O)o1	-3%	5%	45µM*	?
O=C(/C=C/c1ccc(Br)cc1)Nc1ccc(S(=O)(=O)Nc2ncccn2)cc1	2%	-28%	.	-1%
COc1cccc(CNC(=O)c2cc(S(=O)(=O)N3CCCCC3)cn2C)c1	.	.	6%	17%
CCc1cccc(CC)c1NC(=O)CCS(=O)(=O)c1ccc(Br)s1	.	.	0%	15%
O=C(O)CN1C(=O)/C(=C\c2cc(Br)ccc2OCc2ccc([N+](=O)[O-])cc2)SC1=S	-6%	20µM*	?	-4%
Cc1ccc(S(=O)(=O)Nc2cc(C)c(O)c(S(=O)(=O)c3ccc(C)cc3)c2)cc1	3%	-58%	45µM*	2%
CCOC(=O)C1=C(C)N(c2ccccc2)C(=O)/C1=C\c1ccco1	5%	-10%	45µM*	-4%
O=C1NC(=O)N(CCc2ccc(F)cc2)C(=O)/C1=C/c1ccco1	-1%	18µM*	?	?
Cc1cccc(N2C(=O)NC(=O)/C(=C\c3ccc(N4CCOCC4)cc3)C2=O)c1	-4%	-31%	?	-16%
CCOc1ccc(CNc2ccc(N3CCN(Cc4ccccc4)CC3)cc2)cc1	-18%	-1%	-23%	-8%
CCS(=O)(=O)c1ncc(Cl)c(C(=O)Nc2ccc(S(=O)(=O)N3CCC(C)CC3)cc2)n1	0%	0%	0.45µM*	?
O=[N+]([O-])c1ccc2c(c1)nc1n2CCN(c2ccccc2)C1	-6%	-38%	28µM*	1%
Cc1ccc(NS(=O)(=O)c2ccc(NC(=O)N3CCCC3)cc2)cc1C	.	.	-2%	6%
CCCC(C(=O)Nc1ccncc1)c1ccccc1 (stereo unspecified)	.	-45%	-4%	-4%
O=C1/C(=C/c2ccccn2)SC(=S)N1NS(=O)(=O)c1ccccc1	11%	-26%	45µM*	-15%
Oc1cc2c(cc1CN1CCN(c3ncccn3)CC1)OCO2	.	31%	1µM*	1%
CC1(C(=O)NCc2ccc(Cl)c(Cl)c2)Oc2cccnc2NC1=O (stereo unspecified)	3%	-23%	2%	4%
COc1ccc(S(=O)(=O)N(CC(=O)NN=C2CCN(C)CC2)c2cc(Cl)ccc2OC)cc1OC	10%	29%	1%	-12%
O=C(NC1=NCCS1)C1CCN(S(=O)(=O)c2ccc(Cl)cc2)CC1	.	-17%	50µM*	4%
CC(=O)O[C@]1(C(C)=O)CC[C@H]2C3C=C(Cl)C4=CC(=O)[C@@H]5C[C@H]5[C@]4(C)C3CC[C@@]21C (stereo partly specified)	2%	.	.	.
O=C(CCl)N1CCN(S(=O)(=O)c2ccc3ccccc3c2)CC1	3%	1%	5.6µM*	4%
CC(=O)OCCCNc1cc(Sc2nc3ccccc3s2)c2nonc2c1[N+](=O)[O-]	?	-20%	0.1µM*	-13%
CCCCc1nc2ccccc2c(NC(=O)CN(CC)CC)c1CCC	-25%	26%	2%	?
SMILES	Giardia FBPA inh	AmpC inh no detg	Sm TGR block	AmpC inh detg
CCCn1c(SCC(=O)N2c3ccccc3Sc3ccccc32)nc2c1c(=O)n(C)c(=O)n2C	7%	-11%	4%	-1%
Cc1ccccc1NC(=O)/C(=C/c1ccccc1)c1ccccc1	1%	-31%	12%	4%
O=C(COC(=O)CCN1C(=O)c2cccc([N+](=O)[O-])c2C1=O)NCc1ccccc1	1%	2%	79µM*	-16%
C#CCNC(=O)C1=C[C@H](c2ccc(C(F)(F)F)cc2)C[C@H](OCc2ccc(CO)cc2)O1	?	99%	40µM*	-2%
CCn1nc(C)cc1C(=O)Sc1ccc(C)cc1	6%	-2%	18µM*	2%
O=C1CC(N2CCN(c3ccccc3)CC2)C(=O)N1c1ccc2c(c1)OCO2 (stereo unspecified)	6%	-5%[2.29 µM]	-16%	-2%
CC(=O)Nc1ccc(S(=O)(=O)N(C)CC(=O)NNc2c(F)c(F)cc(F)c2F)cc1	.	-10%	.	.
COc1ccccc1CNc1ccc(N2CCCCC2)cc1	?	-29%	10µM*	?
Cc1oc(-c2ccccc2F)nc1CS(=O)(=O)CC(=O)N1CCN(Cc2ccccc2)CC1	2%	195%	13µM*	-19%
O=[N+]([O-])c1cc(/C=N\Nc2nc(-c3ccccc3)cs2)ccc1O	-13%	25µM*	-34%	6%
O=C1CN(c2nc3ccccc3n3cnnc23)CC(=O)N1CCc1ccccc1	-1%	-32%	32µM*	?
CN(C)C(=O)COc1ccc(S(=O)(=O)c2ccc(OCC(=O)N(C)C)cc2)cc1	0%	-4%	79µM*	-1%
O=C(N=Nc1c(O)[nH]c2ccccc12)c1cccc(S(=O)(=O)N2CCCCC2)c1	-6%	-2%	5%	0%
O=C(NCc1ccccn1)c1cc2n(n1)C(C(F)(F)F)CC(c1ccco1)N2 (stereo unspecified)	-10%	-5%	40µM*	-1%
Cc1ccccc1S(=O)(=O)/N=C(/c1ccccc1)N1CCOCC1	5%	0%	-9%	3%
CCOC(=O)C1CCN(C2=NC(=O)/C(=C/c3ccc(Cl)cc3)S2)CC1	-8%	113%	-14%	-9%
CC(C)(O)C#Cc1ccc(CN2CCCC(CNC(=O)c3ccco3)C2)cc1 (stereo unspecified)	.	27%	-19%	?
O=C1/C(=C/c2cccnc2)SC(=S)N1Nc1ccccc1	-16%	-10%	2µM*	10%
CCCn1c(Cc2ccccc2)nnc1SC(C)C(=O)NC1CC1 (stereo unspecified)	.	-6%	-1%	-1%
O=C(CCC(=O)N(CC(=O)NC1CCCC1)c1cccc(F)c1)Nc1nccs1	-17%	-31%	12%	10%
C=CCN1C(=O)C(Cc2ccc(F)cc2)S/C1=N/N=C/c1ccco1 (stereo unspecified)	0%	-20%	-2%	?
O=C(CSc1nnc(-c2cnccn2)n1Cc1ccco1)c1ccccc1	-7%	-10%	35µM*	-19%
COCCN(C(=O)COC(=O)COc1ccc(Cl)c(C)c1)c1c(N)n(Cc2ccccc2)c(=O)[nH]c1=O	-10%	175%	0%	-1%
COc1ccc(C(C)=O)cc1COC(=O)CNC(=O)c1ccc(Cl)cc1	-2%	-3%	3.2µM*	-4%
CC(/C=N/n1c(-c2n[nH]c3c2CCC3)n[nH]c1=S)=C\c1ccco1	?	-43%	35µM*	-1%
